Experimental data as given in PubChem BioAssay (NCATS).
Inconclusive results are not listed. Values without a mark were called inactive. Calls of active or inactive are those of the source. Calls follow the shape of the dose curve; as a rule, active = well fitted inhibition curve with a large enough effect; inconclusive = small, poorly fitted or top-dose-only effect; inactive = no such curve, though single readings can be large or run the other way.

Target: Cytochrome P450 3A4 (Homo sapiens) (UniProt P08684)
Sequence (P08684 whole entry, looked up): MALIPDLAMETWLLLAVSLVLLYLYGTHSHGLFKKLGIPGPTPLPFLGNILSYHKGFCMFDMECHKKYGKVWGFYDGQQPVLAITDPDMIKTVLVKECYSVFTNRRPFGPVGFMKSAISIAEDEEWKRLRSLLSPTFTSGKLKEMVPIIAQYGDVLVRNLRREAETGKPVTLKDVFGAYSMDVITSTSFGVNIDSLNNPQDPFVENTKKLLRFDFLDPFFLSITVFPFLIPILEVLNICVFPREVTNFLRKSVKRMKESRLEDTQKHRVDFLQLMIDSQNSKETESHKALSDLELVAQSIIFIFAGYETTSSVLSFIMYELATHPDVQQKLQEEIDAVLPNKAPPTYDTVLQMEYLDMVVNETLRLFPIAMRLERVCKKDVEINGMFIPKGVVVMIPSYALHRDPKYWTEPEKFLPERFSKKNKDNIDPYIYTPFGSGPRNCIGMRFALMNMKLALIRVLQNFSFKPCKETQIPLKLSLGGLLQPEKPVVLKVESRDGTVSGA
Test: qHTS Assay for Inhibitors and Substrates of Cytochrome P450 3A4 (AID 884); also: nearly all actives have a fitted effect of over 50% in size
Settings: recombinant CYP3A4, Luciferin-PPXE luminescence; series mostly up to 57.1 µM; activity change, negative = inhibition: at the top concentration
Protocol: NIH Molecular Libraries Screening Centers Network [MLSCN]
NIH Chemical Genomics Center [NCGC]
The P450 gene superfamily is involved in the metabolism and clearance of xenobiotics. This assay used human CYP3A4 to measure the dealkylation of luciferin-6' phenylpiperazinylyl (Luciferin-PPXE; […]) to luciferin. The luciferin is then measured by luminescence after the addition of a luciferase detection reagent. Luciferin-PPXE concentration in the assay was equal to its KM for CYP3A4. Inhibitors and some substrates limit the production of luciferin, and decrease measured luminescence.
NCGC Assay Protocol Summary:
Two uL of enzyme and substrate mix (final concentrations: 20nM CYP3A4, 25uM Luciferin-PPXE, 200mM KPO4) were dispensed into a white, solid bottom 1536-well microtiter plate. 23nL of compound was transferred by a pin tool. The plate was incubated at RT for 10 min. Two uL of an NADPH regeneration solution (Promega supplied reagent) was dispensed and the reaction was allowed to continue for 60 min at RT. Then the reaction was stopped by reconstituted luciferin detection buffer. After another 20 min of incubation the plate was read on the ViewLux (Perkin Elmer) at 60 sec exposure and 2x2 binning. This protocol was carried out with Promega-Glo reagents and further information can be found at http://www.promega.com/tbs/tb325/tb325.pdf. Data were normalized to the to AC100 inhibition (57 uM ketoconazole).
Keywords: P450, CYP3A4, Luciferase, MLSMR, MLSCN, NIH Roadmap, qHTS, NCGC
% is scaled to controls: 0 for no effect and ±100 for the full control effect; potency is read from the fitted curve at half-maximal effect.

Structure (SMILES)	activity change, negative = inhibition	Potency
CC(=O)CC1CCCCN1 (stereo not given)	-18.6%	
COc1cc2c(c(OC)c1OC)-c1ccc(O)c(=O)cc1C(NC(C)=O)CC2 (stereo not given)	-22.2%	
CC(C)C[C@H]1C(=O)N2CCC[C@@H]2[C@@]2(O)O[C@](NC(=O)[C@@H]3C=C4c5cccc6[nH]cc(c56)C[C@@H]4N(C)C3)(C(C)C)C(=O)N12		2 µM (active)
C=C(C)C1CNC(C(=O)O)C1CC(=O)O (stereo not given)	0.469%	
CCSC(=O)Cl	-2.36%	
C=C1C([C@@]2(C)C(OC(C)=O)CC(=O)O[C@@](C)(COC(C)=O)C2CC(=O)OC)C(OC=O)C(OC(=O)C(OC(C)=O)C(C)CC)[C@]2(C)C(c3ccoc3)CC(=O)C12O (stereo not given in full)		12.6 µM (active)
OCC(Br)CBr (stereo not given)	-5.52%	
C=C(C)C#N	10.3%	
CCOc1ccc2c(c1)C(C)=CC(C)(C)N2		15.8 µM (active)
C[N+](C)(C)Cc1ccccc1	-4.06%	
CC(=O)OC1CC(OC(C)=O)[C@]2(C)C(CC(OC(C)=O)[C@]3(C)C2CC[C@@]2(C)C(c4ccoc4)C[C@H]4O[C@]432)C1(C)C (stereo not given in full)	-49.7%	
CC(=O)OC1C[C@H](O[C@@H]2C(O)C[C@H](O[C@@H]3C(O)C[C@@H](OC4CC[C@]5(C)C(CCC6C5CC(O)[C@@]5(C)C(C7=CC(=O)OC7)CC[C@@]65O)C4)OC3C)OC2C)O[C@H](C)[C@H]1O[C@H]1OC(CO)C(O)C(O)C1O (stereo not given in full)	-4.68%	
CN1C2CC(OC(=O)C(CO)c3ccccc3)CC1C(O)C2 (stereo not given)	-14.5%	
O=C(NC(=O)c1ccccc1Cl)Nc1ccc(OC(F)(F)F)cc1	-16.9%	
[O-][Br+2]([O-])O		inactive
Cc1cccc([N+](=O)[O-])c1	-7.71%	
CC(C)(C)[C@]1(O)C[C@@H]2OC(=O)C[C@@]23C(=O)O[C@@H]2OC(=O)[C@H](O)[C@]213	-17.9%	
ClCBr	-2.51%	
CCS(=O)CCSP(=O)(OC)OC (stereo not given)	3.58%	
O=C1NC(=O)C(=O)C(=O)N1	-7.87%	

Structure (SMILES)	activity change, negative = inhibition	Potency
CCNc1nc(Cl)nc(NC(C)C)n1	-10.2%	
C/C=C(\C)C(=O)OC1CC(OC(C)=O)[C@@]2(C(=O)OC)COC3C2[C@@]12CO[C@](O)(C(=O)OC)C2[C@](C)(C12OC1(C)C1CC2OC2OC=C[C@]21O)C3O (stereo not given in full)		12.6 µM (active)
CNC(=O)Oc1ccccc1OC(C)C	-5.15%	
COc1cc(C2c3cc4c(c(O)c3CC3COC(=O)C32)OCO4)cc(OC)c1OC (stereo not given)		1 µM (active)
COc1nc(NC(C)C)nc(NC(C)C)n1	-7.11%	
CNc1ccccc1C(=O)O	-7.2%	
CCC(C)C(=O)O[C@@H]1C[C@@]2(C)C(c3ccoc3)OC(=O)CC23OC2(C)O[C@@]14[C@@]1(C)C(CC(=O)OC)C5(C)CC1(O)C(O)(C5OC(=O)C1(C)OC1C)C(OC(C)=O)[C@@]34O2 (stereo not given in full)		1 µM (active)
CNC(Cc1c[nH]c2ccccc12)C(=O)O (stereo not given)	-9.88%	
OC[C@@H]1CCCN2CCCC[C@@H]12	-9.14%	
CCCCC/C=C\C/C=C\C/C=C\C/C=C\CCCC(=O)Nc1ccc(O)cc1		5.01 µM (active)
O=NN(CCO)CCO	-15.5%	
CCC(C)C(=O)OC1C(O)C2C(CN3CC(C)CCC3[C@]2(C)O)C2C[C@]34O[C@@]5(O)C(OC(=O)C(C)(O)CC)CCC3(C)C5C(OC(C)=O)C(OC(C)=O)C4[C@@]21O (stereo not given in full)	-4.14%	
Nc1c(Cl)c(Cl)nc(C(=O)O)c1Cl	-2.2%	
CNC(=O)O/N=C(/C)SC	-13.3%	
O=C=NC1CCCCC1		inactive
CCC(C)C(=O)c1c(O)c(C)c2oc3c(C)c(O)c(C(=O)C(C)CC)c(O)c3c2c1O (stereo not given)	-2.3%	
COC1=CC2C3Cc4ccc(OC)c(O)c4[C@]2(CCN3C)CC1=O (stereo not given in full)	-14.5%	
COC(=O)NC(=S)Nc1ccccc1NC(=S)NC(=O)OC	-19.9%	
CCOC(=O)C1C(C=C(C)C)C1(C)C (stereo not given)	-14.8%	
C=C(C)C1Cc2c(ccc3c(=O)c4c(oc23)COc2cc(OC)c(OC)cc2-4)O1 (stereo not given)	-1%	
